PubChem BioAssay AID1509 (The Scripps Research Institute Molecular Screening Center, 2009)
The whole screen tested about 220,000 compounds, of which about 770 (0.35%) were called active. For the sample, actives were picked, then their nearest neighbours and some compounds at random. Values without a mark were called inactive. Rule as the data show it: active = activation above about 11%; inactive = the rest.

Target: Sphingosine 1-phosphate receptor 4 (Homo sapiens) (UniProt O95977)
Assay: activators of human S1P4 receptor – cell-based, primary screen (AID 1509);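 also: 0% = DMSO vehicle and 100% = reference agonist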
Details: S1P4-expressing cell line, agonist reporter assay; at 4.98 µM; active compounds read high

Chain of Sphingosine 1-phosphate receptor 4 (Homo sapiens) (O95977 whole entry, looked up): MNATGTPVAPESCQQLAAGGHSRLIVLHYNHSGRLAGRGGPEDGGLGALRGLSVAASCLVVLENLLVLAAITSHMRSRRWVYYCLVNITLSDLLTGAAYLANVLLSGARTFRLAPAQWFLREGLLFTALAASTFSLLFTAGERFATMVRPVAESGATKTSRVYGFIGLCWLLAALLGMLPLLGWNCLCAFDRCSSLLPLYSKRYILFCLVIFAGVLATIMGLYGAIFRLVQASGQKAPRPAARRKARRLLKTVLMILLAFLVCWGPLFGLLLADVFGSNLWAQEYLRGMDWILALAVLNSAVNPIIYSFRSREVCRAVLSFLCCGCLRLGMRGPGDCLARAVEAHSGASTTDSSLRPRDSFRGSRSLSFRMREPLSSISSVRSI

Row | Compound | activation
1 | Cc1ccc(NC(=O)N2CCSc3ccccc32)cc1 | 0.59%
2 | Cc1ccc(S(=O)(=O)NC(=O)Nc2nc(-c3ccc(F)c(F)c3)cs2)cc1 | 1.19%
3 | CCOC(=O)COc1nc(C)cc(C(F)(F)F)c1C#N | -0.16%
4 | CCOC(=O)NNC(=O)c1ccc(Cl)cc1 | -0.78%
5 | CCc1ccc(/C=N/NC(=O)c2ccc(OC3CCCC3)cc2)s1 | 0.66%
6 | C=CCn1c(SCn2nnc3ccccc3c2=O)nnc1-c1ccc(Cl)cc1 | 19% (active)
7 | CCc1ccc(-n2c(=S)sc3c(=O)n(-c4ccccc4OC)c(=S)[nH]c32)cc1 | 1.93%
8 | Cc1nn(CC(=O)Nc2ccc(N(C)C)cc2)c(C)c1[N+](=O)[O-] | -0.79%
9 | CN(Cc1ccccc1)C(=O)COC(=O)c1ccccc1Nc1ccccc1 | -0.61%
10 | COc1ccccc1N1N=C(c2cccs2)CC1c1ccccc1 (stereo not drawn) | 7.12%
11 | CC(=O)Nc1ccc(S(=O)(=O)N2CCN(c3ccc([N+](=O)[O-])c(NCCN4CCOCC4)c3)CC2)cc1 | 0.49%
12 | O=C(COC(=O)c1ccccc1SCC(=O)NC1CCCCC1)NC1CCCCC1 | 0.41%
13 | COC(=O)[C@H](CCSC)NC(=O)Nc1ccc(OC)cc1 | 0.47%
14 | O=C(Nc1ccc(N2CCOCC2)cc1)c1ccc2c(c1)OCO2 | 1.77%
15 | O=[N+]([O-])c1ccc(F)cc1Oc1nc(-c2cccnc2)nc2ccccc12 | 0.24%
16 | CC(C)(C)OC(=O)N1CCC(NC(=O)c2[nH]cnc2C(=O)N[C@@H](Cc2ccccc2)C(=O)OCc2ccccc2)CC1 | 0.67%
17 | Cc1noc(C)c1COC(=O)Cn1c(C)nc2ccccc21 | -0.11%
18 | CC(Oc1ccc(Br)cc1Br)C(=O)NC1CCCC1 (stereo not drawn) | 14.4% (active)
19 | O=C(Nc1nnc(SCc2c(Cl)cccc2Cl)s1)c1cccc([N+](=O)[O-])c1 | 1.12%
20 | CCC(=O)/C(=C(/O)c1ccccc1)c1nc2ccccc2[nH]1 | 12.3% (active)
21 | O=C1C=C(c2ccc(Cl)cc2)C(=O)N1Nc1ccccc1 | -3.55%
22 | COc1ccc(CCNC(=O)C(Sc2ccccn2)c2ccccc2)cc1OC (stereo not drawn) | -2.85%
23 | N#C/C=C(/c1ccc(F)cc1)N1CCOCC1 | -1.05%
24 | COc1ccc(C2CC(c3cccs3)=NN2c2nc(C)c(C(C)=O)s2)cc1OC (stereo not drawn) | 2.99%

Row | Compound | activation
25 | CC(=O)Nc1ccc(NC(=O)CSc2ncnc3c2cnn3Cc2ccccc2)cc1 | -0.48%
26 | CCC(C)NC(=O)C1c2ccccc2Oc2ccccc21 (stereo not drawn) | 15.7% (active)
27 | COc1ccc(-c2cn3ccc(C)cc3n2)cc1 | 0.65%
28 | Cc1cc(C)cc(NC(=O)CSc2ccccc2)c1 | -1.04%
29 | Cc1noc(C)c1COC(=O)COc1ccc(-c2ccccc2)cc1 | 36% (active)
30 | Cc1cc(NC(=O)c2cc(-c3cccs3)on2)nn1Cc1ccc(Cl)cc1 | 13.1% (active)
31 | O=C(CSc1nncn1-c1cccnc1)N1CCOCC1 | 44.7% (active)
32 | COc1ccc(NC(=O)C(=O)NCC(=O)Nc2cccc(C(F)(F)F)c2)cc1 | 0.93%
33 | CCn1c(Cc2ccccc2)nnc1SCC(=O)Nc1ccccc1 | -2.58%
34 | CC(=O)c1c(N2CCN(c3ccc(F)cc3)CC2)nc(=S)n(-c2ccccc2)c1C | 0.51%
35 | FC(F)(F)c1ccnc(Oc2ccc(C3=NCCS3)cc2)c1 | -0.27%
36 | NC(=O)COC(=O)c1sc2cc(F)ccc2c1Cl | 0.19%
37 | COC(=O)c1cc(C(=O)N(Cc2ccccc2)c2ccccn2)cc([N+](=O)[O-])c1 | 1.87%
38 | Cc1cc(C)c(C#N)c(SCC(=O)Nc2ccccc2)n1 | 2.39%
39 | COc1ccc(-c2ccc(CCC(=O)O)n2NC(=O)c2ccc(C(C)(C)C)cc2)cc1 | -0.13%
40 | COc1ccc(C2=NN(c3ccccc3)C(c3cccs3)C2)cc1 (stereo not drawn) | 1.42%
41 | CSc1sc(C(=O)NNC(=O)c2ccc(Cl)cc2)c2c1C=CCC2 | 13.5% (active)
42 | O=C(Cn1nnc2ccccc2c1=O)NCc1ccc(Cl)cc1 | -1.75%
43 | COc1ccc(C(=O)N2CCc3cc(OC)c(OC)cc3C2c2cccc([N+](=O)[O-])c2)cc1 (stereo not drawn) | 0.65%
44 | O=C(CSc1ccc(-c2ccc(F)cc2)nn1)Nc1ccc2c(c1)OCCO2 | 57.3% (active)
45 | O=S(=O)(NCCc1ccncc1)c1ccccc1 | -2.17%
46 | Cc1cc(C(=O)NNC(=O)CCC2CCCCC2)c(C)o1 | 0.49%
47 | Cc1c(C(=O)Nc2cccc(-c3nnc4n3CCCCC4)c2)oc2ccccc12 | 2.38%
48 | COCCNC(=O)c1ccc(-n2c(SCc3cccnc3)nc3ccccc3c2=O)cc1 | 1.25%

Row | Compound | activation
49 | Cc1ccccc1N1CCN(Cc2nc(Cc3ccccc3F)no2)CC1 | 0.64%
50 | CCOc1cnc(-c2c(-c3ccccc3Cl)noc2C)o1 | 0.62%
51 | O=c1cc(N2CCCCC2)c(-c2ccccc2)nn1Cc1cccc(F)c1 | 0.58%
52 | COc1ccccc1CNC(=O)CNC(=O)c1cn(-c2ccccc2OC)c(=O)c2ccccc12 | 16.9% (active)
53 | O=C1C(Cc2ccc(O)cc2)NC(=S)N1Cc1ccccc1 (stereo not drawn) | 0.05%
54 | CC(=O)Nc1ccccc1NC(=O)c1cc(C)cc(C)c1 | 52.2% (active)
55 | Cc1csc(/N=C/N(C)C)c1C#N | 0.51%
56 | O=C(Nc1ccc(NC(=O)c2ccco2)c(Cl)c1)c1cccc([N+](=O)[O-])c1 | 1.27%
57 | Brc1ccc(-c2n(-c3ccccn3)c3ccccc3[n+]2-c2ccccn2)cc1 | -0.47%
58 | Fc1ccc(Nc2nnns2)cc1 | 1.1%
59 | CCC(C)(C)NC(=O)C1c2ccccc2Oc2ccccc21 | 0.03%
60 | CC1CCCN(CC(O)COc2ccc3c(c2)OCO3)C1 (stereo not drawn) | 0.61%
61 | CCOc1cc(N2CCOCC2)c(OCC)cc1NC(=O)C1=NN(c2cccc(C)c2)C(=O)CC1 | 0.94%
62 | N/C(=N\OC(=O)Cc1ccc([N+](=O)[O-])cc1)c1ccccn1 | 15.5% (active)
63 | CC(=O)N1CCC(N(C(=O)Nc2ccc(Cl)cc2)C(C)C)CC1 | -0.35%
64 | CCN(CC)CCNC(=O)c1sc2ncn(CC(=O)Nc3ccc(C)c(Cl)c3)c(=O)c2c1C | -1.34%
65 | CCC(=O)Oc1cccc(C(=O)Nc2ccc(-c3nnc(-c4ccco4)o3)cc2)c1 | 1.45%
66 | CCCCCc1nnc(NC(=O)c2ccc(=O)n(C)n2)s1 | 0.34%
67 | O=c1c2ccccc2nnn1CSc1nnnn1-c1ccccc1 | 0.58%
68 | CC(=O)OC(C(=O)NC1CCCCC1)c1ccccc1 (stereo not drawn) | 0.59%
69 | Cn1nnnc1SCC(=O)NNC(=O)c1ccc(Br)cc1 | 0.67%
70 | CC(C)(C)C1CCC(C(=O)Nc2cccnc2)CC1 (stereo not drawn) | -0.6%
71 | C=CCNC(=O)c1ccccc1NC(=O)c1ccc(Cl)c(S(=O)(=O)Nc2cccc(C)c2C)c1 | 2.53%
72 | CCOc1ccc(/C(O)=C2\C(=O)C(=O)N(c3ccc(OC)cc3)C2c2ccccc2[N+](=O)[O-])cc1 (stereo not drawn) | 0.81%

Row | Compound | activation
73 | Cn1nnnc1NCc1ccc(Cl)c(Cl)c1 | 0.14%
74 | CN(C)S(=O)(=O)c1ccc(Cl)c(NC(=O)COC(=O)CC(NC(N)=O)c2ccc(Cl)cc2)c1 (stereo not drawn) | 1.79%
75 | O=C1CCCc2nn(-c3ccccc3)nc21 | -2.78%
76 | CC(=O)c1ccc(N2CCN(C(=O)c3ccc4nc[nH]c4c3)CC2)cc1 | 0.76%
77 | COc1ccc(S(=O)(=O)N2CCN(C(=O)c3cc(C)oc3C)CC2)cc1 | 0.82%
78 | COc1ccc(N(CC(=O)NC2CCCC2)C(=O)CS(=O)CC(=O)Nc2ccc3c(c2)OCO3)cc1 (stereo not drawn) | 1.8%
79 | Cc1ccc(-n2c(C)cc(C(=O)CN3C(=O)C(=O)N(C4CCCC4)C3=O)c2C)cc1 | 0.78%
80 | Cc1nc(-c2nnc(SCC(=O)Nc3cc(C(F)(F)F)cc(C(F)(F)F)c3)n2C)cs1 | -0.18%
81 | O=C(O)/C=C/C(=O)NNc1ccc([N+](=O)[O-])cc1 | -0.64%
82 | CSc1nc2nc3c(c(=O)n2[nH]1)CCC3 | -0.27%
83 | O=C1COc2ccc(C(=O)COC(=O)C3CC(O)CN3S(=O)(=O)c3ccc(Cl)cc3)cc2N1 (stereo not drawn) | 1.17%
84 | O=C(Nc1ccc(Br)cc1)c1cccc(NC(=O)C2C3CC4OC(=O)C2C4C3)c1 (stereo not drawn) | 1.27%
85 | COc1ccc(C(=O)NN2C(=O)C3C(c4ccccc4)C=CC(c4ccccc4)C3C2=O)cc1 (stereo not drawn) | -0.98%
86 | COc1ccc(CCNC(=O)COC(=O)Cc2cc(OC)c(OC)c(OC)c2)cc1 | -1.28%
87 | Cc1csc(NC(=O)CSc2ccc(-c3ccc(F)cc3)nn2)n1 | 0.5%
88 | CCCc1nc(SCC(=O)Nc2ccccc2OC)c2c(=O)n(C)c(=O)n(C)c2n1 | -0.79%
89 | Cc1cc2c(cc1C)N(Cc1ccccc1)C1=NCCCN12 | -0.25%
90 | CC(C)(C)C(=O)NCCCNc1ccc([N+](=O)[O-])cc1 | 0.65%
91 | CC(=O)c1cccc(NC(=O)Nc2ccc(C)cc2)c1 | -3.97%
92 | O=S(=O)(Nc1ccc(Cl)cn1)c1cnc(Cl)c(Br)c1 | 0.57%
93 | CCN(CC)CCCSc1nc2ccccc2s1 | -1.06%
